# Results: PubChem BioAssay (Tox21)
# A number with no mark means an inactive call. Results filed as inconclusive are left out. A call without a number means that no potency is given here. Calls of active or inactive are those of the source. Unless noted, calls come from the whole dose curve; as a rule, active = well fitted curve in the direction sought with a large enough effect in the repeat runs; inconclusive = weak or mixed curves; inactive = no such curve, though single readings can be large; an effect the other way counts as inactive or inconclusive.
# Experiments:
# [1] = target: Acetylcholinesterase (Homo sapiens) (UniProt P22303); assay: Acetylcholinesterase (AChE) small molecule antagonists: enzyme-based qHTS assay (AID 1347397; calls by dose curve; note: nearly all actives have a fitted effect of over 55% in size); conditions: Potency: AChE enzyme activity inhibition
# Outline: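 Human recombinant acetylcholinesterase; substrate acetylthiocholine; thiocholine quantified with DTNB (colorimetric). Compound preincubation 30 min RT; reaction 10 min RT.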
# [2] = target: Acetylcholinesterase (Homo sapiens) (UniProt P22303); assay: Acetylcholinesterase (AChE) small molecule antagonists: fluorescence cell-based qHTS assay (AID 1347398; calls by dose curve; note: nearly all actives have a fitted effect of over 50% in size); conditions: Potency: AChE activity
# Outline: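 Thiocholine generated from acetylthiocholine by SH-SY5Y cell AChE is detected with Thiolite Green (Ex/Em 490/520 nm) after 40 min at room temperature, following 30 min compound pretreatment at 37 C.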
# [3] = target: Acetylcholinesterase (Homo sapiens) (UniProt P22303); assay: Acetylcholinesterase (AChE) small molecule antagonists: enzyme-based qHTS assay with human liver microsomes (AID 1347399; calls by dose curve; note: nearly all actives have a fitted effect of over 60% in size); conditions: Potency: qHTS inhibition
# Outline: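 Recombinant human AChE (50 mU/mL in the enzyme mix) and human liver microsomes (0.25 mg/mL final) were preincubated with compound and NADPH (0.25 mg/mL final) for 30 min at 37 C. Acetylthiocholine/DTNB was then added; thiocholine was read colorimetrically after 10 min at room temperature.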
# [4] = target: Cytochrome P450 2D6 (Homo sapiens) (UniProt P10635); assay: Cytochrome P450 Family 2 Subfamily D Member 6 (CYP2D6) small molecule antagonists: luciferase reporter qHTS assay (AID 1671196); note: nearly all actives have a fitted effect of over 50% in size; note: potency is the fitted concentration of half-maximal effect; for activity change, negative = inhibition: series mostly up to about 120 µM
# Outline: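 Cell-free P450-Glo system: CYP2D6 with proluciferin substrate was pre-incubated with compound for 10 min, then reacted with NADPH regeneration for 1 h at room temperature. Luciferin product was detected after 20 min, and data were reported as relative luminescence units.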
# [5] = target: Cytochrome P450 2C19 (Homo sapiens) (UniProt P33261); assay: Cytochrome P450 Family 2 Subfamily C Member 19 (CYP2C19) small molecule antagonists: luciferase reporter qHTS assay (AID 1671197); note: nearly all actives have a fitted effect of over 65% in size; note: potency is the fitted concentration of half-maximal effect; for activity change, negative = inhibition: series mostly up to about 120 µM
# Outline: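 Inhibition of CYP2C19 was scored from loss of luminescence in a P450-Glo proluciferin substrate assay, NADPH-started and run 1 h at 37C, with ketoconazole as positive control.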
# [6] = target: Cytochrome P450 2C9 (Homo sapiens) (UniProt P11712); assay: Cytochrome P450 Family 2 Subfamily C Member 9 (CYP2C9) small molecule antagonists: luciferase reporter qHTS assay (AID 1671198); note: nearly all actives have a fitted effect of over 50% in size; note: potency is the fitted concentration of half-maximal effect; for activity change, negative = inhibition: series mostly up to about 120 µM
# Outline: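 CYP2C9 activity was measured with a P450-Glo proluciferin substrate. Enzyme–substrate mix was held with compound for 10 min at room temperature, then NADPH regeneration solution was added for 1 h at 37C. Luciferin product was read as luminescence.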
# [7] = target: Cytochrome P450 1A2 (Homo sapiens) (UniProt P05177); assay: Cytochrome P450 Family 1 Subfamily A Member 2 (CYP1A2) small molecule antagonists: luciferase reporter qHTS assay (AID 1671199); note: nearly all actives have a fitted effect of over 50% in size; note: potency is the fitted concentration of half-maximal effect; for activity change, negative = inhibition: series mostly up to about 120 µM
# Outline: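 P450-Glo CYP1A2 enzyme–proluciferin substrate mix with compound 10 min at room temperature, then NADPH regeneration 1 h at room temperature. Luciferin detection reagent added, luminescence read after 20 min; furafylline positive control.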
# [8] = target: Voltage-gated inwardly rectifying potassium channel KCNH2 (Homo sapiens) (UniProt Q12809); assay: Human Ether-a-go-go-Related Gene (hERG) channel small molecule antagonists: fluorescence cell-based qHTS assay (AID 1671200)
# Outline: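 U2OS cells expressing the channel were plated at 1000 cells/well, incubated overnight at 37 C, then loaded with FluxOR II thallium-sensitive dye for 1 h at room temperature in the dark, with a further 10 min at room temperature before stimulation.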
# [9] = target: Cytochrome P450 3A4 (Homo sapiens) (UniProt P08684); assay: Cytochrome P450 Family 3 Subfamily A Member 4 (CYP3A4) small molecule antagonists: luciferase reporter qHTS assay (AID 1671201); note: nearly all actives have a fitted effect of over 50% in size; note: potency is the fitted concentration of half-maximal effect; for activity change, negative = inhibition: series mostly up to about 120 µM
# Outline: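 P450-Glo CYP3A4 system with proluciferin substrate; compounds preincubated 10 min RT with enzyme-substrate mix, then NADPH regeneration added for 1 h RT. Detection reagent 20 min, luminescence read as relative luminescence units.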
# Cytochrome P450 2C9 (Homo sapiens), sequence (P11712 whole entry, looked up): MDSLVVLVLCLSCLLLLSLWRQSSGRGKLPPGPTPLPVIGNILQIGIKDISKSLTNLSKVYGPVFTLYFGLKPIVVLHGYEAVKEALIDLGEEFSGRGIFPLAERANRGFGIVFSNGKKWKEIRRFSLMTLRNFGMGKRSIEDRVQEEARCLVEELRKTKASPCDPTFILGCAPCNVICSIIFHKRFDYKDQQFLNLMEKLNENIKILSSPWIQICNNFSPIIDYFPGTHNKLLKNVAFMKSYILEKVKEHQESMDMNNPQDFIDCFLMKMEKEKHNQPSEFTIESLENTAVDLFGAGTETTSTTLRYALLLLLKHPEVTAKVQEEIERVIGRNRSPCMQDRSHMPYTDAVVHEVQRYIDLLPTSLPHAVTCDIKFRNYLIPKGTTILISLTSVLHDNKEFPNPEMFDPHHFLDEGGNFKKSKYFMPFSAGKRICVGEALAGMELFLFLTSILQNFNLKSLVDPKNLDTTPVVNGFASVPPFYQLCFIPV
# Acetylcholinesterase (Homo sapiens), sequence (P22303 whole entry, looked up): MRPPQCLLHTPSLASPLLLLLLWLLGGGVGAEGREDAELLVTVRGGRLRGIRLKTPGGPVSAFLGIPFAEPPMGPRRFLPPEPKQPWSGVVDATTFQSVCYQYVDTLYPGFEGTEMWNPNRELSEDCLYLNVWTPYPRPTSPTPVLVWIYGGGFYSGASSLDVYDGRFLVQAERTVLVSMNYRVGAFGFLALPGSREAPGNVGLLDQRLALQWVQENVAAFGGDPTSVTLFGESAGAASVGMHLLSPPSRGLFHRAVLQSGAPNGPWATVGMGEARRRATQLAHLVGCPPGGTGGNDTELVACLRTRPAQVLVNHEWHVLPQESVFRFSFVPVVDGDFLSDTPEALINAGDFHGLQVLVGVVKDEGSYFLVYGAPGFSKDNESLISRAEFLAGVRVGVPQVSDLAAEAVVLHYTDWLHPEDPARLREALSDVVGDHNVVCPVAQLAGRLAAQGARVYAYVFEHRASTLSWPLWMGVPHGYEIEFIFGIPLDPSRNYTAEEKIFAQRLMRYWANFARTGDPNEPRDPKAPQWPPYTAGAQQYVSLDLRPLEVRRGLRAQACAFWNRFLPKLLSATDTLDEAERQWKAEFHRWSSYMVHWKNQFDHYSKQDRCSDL
# Cytochrome P450 1A2 (Homo sapiens), sequence (P05177 whole entry, looked up): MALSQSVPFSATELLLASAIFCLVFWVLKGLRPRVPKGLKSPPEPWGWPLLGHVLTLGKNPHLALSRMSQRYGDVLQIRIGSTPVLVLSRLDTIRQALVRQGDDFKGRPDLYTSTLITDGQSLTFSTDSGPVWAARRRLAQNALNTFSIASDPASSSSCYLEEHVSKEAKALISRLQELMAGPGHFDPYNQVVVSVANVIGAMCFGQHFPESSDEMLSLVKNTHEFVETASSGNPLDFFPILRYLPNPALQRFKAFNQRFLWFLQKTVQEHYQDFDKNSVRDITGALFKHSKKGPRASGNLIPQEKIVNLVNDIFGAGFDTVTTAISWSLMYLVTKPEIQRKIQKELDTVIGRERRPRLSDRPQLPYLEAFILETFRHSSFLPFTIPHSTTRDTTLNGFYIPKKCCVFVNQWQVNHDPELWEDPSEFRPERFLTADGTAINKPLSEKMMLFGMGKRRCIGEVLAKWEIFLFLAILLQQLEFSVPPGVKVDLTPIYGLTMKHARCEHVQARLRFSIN
# Cytochrome P450 2D6 (Homo sapiens), sequence (P10635 whole entry, looked up): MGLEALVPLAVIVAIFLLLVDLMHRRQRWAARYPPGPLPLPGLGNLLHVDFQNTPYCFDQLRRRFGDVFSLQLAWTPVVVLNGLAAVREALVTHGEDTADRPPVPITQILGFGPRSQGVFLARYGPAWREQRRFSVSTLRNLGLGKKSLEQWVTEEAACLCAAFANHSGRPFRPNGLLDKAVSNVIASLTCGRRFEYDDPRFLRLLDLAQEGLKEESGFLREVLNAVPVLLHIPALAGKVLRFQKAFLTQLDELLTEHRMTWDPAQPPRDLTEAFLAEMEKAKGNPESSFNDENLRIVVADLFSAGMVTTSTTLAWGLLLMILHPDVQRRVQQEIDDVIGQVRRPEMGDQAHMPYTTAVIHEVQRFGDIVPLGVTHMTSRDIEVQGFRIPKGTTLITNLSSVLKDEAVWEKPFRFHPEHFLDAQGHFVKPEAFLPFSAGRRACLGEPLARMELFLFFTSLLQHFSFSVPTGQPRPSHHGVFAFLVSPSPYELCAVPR
# Voltage-gated inwardly rectifying potassium channel KCNH2 (Homo sapiens), sequence (Q12809 whole entry, looked up): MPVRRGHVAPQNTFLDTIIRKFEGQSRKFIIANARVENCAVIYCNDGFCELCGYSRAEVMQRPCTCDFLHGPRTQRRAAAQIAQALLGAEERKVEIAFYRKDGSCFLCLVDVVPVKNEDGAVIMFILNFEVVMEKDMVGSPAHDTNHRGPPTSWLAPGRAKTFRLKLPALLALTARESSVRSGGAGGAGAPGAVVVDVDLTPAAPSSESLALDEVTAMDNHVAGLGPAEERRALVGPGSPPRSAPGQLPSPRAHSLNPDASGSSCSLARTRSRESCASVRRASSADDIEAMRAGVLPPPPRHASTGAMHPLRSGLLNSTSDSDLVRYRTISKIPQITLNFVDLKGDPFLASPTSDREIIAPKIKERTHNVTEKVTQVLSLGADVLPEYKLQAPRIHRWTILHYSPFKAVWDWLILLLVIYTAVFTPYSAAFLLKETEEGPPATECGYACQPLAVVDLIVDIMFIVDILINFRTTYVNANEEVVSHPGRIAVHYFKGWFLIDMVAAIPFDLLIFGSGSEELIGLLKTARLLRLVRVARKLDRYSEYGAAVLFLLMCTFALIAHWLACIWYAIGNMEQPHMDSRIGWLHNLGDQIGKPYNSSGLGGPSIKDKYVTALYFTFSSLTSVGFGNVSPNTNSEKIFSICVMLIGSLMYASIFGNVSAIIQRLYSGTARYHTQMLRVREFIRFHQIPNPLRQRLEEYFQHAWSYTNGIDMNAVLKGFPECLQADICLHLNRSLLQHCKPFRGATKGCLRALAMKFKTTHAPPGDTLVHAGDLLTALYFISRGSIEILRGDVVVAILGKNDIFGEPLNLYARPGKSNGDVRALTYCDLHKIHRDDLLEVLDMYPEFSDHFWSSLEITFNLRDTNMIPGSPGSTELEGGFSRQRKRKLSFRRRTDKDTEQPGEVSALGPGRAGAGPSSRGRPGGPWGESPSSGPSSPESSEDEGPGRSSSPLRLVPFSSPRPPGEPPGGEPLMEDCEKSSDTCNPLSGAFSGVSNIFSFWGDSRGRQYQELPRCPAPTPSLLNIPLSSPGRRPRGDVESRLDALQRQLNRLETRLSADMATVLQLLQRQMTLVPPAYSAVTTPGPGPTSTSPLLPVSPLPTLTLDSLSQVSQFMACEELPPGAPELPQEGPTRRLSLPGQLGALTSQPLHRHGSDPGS
# Cytochrome P450 3A4 (Homo sapiens), sequence (P08684 whole entry, looked up): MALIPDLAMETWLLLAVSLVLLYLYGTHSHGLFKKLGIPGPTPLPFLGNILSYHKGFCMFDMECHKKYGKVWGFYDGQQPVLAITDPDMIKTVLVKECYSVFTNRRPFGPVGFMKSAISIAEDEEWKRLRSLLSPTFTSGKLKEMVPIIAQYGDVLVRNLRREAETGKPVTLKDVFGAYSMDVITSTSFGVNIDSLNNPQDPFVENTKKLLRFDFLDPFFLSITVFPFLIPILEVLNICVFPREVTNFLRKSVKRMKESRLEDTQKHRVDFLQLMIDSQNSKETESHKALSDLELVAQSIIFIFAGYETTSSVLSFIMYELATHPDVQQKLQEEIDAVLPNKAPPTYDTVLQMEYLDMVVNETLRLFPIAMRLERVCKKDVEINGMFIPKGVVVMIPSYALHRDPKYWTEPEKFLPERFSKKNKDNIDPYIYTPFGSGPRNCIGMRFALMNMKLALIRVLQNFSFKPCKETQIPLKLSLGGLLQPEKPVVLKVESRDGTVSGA
# Cytochrome P450 2C19 (Homo sapiens), sequence (P33261 whole entry, looked up): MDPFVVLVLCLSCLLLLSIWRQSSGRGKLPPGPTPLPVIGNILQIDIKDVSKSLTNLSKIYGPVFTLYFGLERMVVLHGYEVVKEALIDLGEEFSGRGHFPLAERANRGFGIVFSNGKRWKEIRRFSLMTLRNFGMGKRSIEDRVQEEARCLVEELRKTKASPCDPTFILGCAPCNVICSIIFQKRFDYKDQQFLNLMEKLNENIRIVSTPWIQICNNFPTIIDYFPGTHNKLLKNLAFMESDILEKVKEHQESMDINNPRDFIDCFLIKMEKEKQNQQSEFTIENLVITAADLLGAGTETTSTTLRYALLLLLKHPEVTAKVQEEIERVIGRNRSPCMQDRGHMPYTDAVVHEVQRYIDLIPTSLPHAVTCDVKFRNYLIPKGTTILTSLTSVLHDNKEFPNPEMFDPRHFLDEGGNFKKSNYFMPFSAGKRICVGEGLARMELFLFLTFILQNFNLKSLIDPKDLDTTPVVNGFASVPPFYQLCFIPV
smiles,measurement,setting,value
CC1=C(C(=O)O)N2C(=O)[C@@H](N)[C@H]2SC1,"activity change, negative = inhibition",[1],0.693% [at 23.6 µM]
same,"activity change, negative = inhibition",[2],0.138% [at 23.8 µM]
same,"activity change, negative = inhibition",[3],2.02% [at 23.6 µM]
same,"activity change, negative = inhibition",[4],-15.2% [at 23.6 µM]
same,"activity change, negative = inhibition",[5],-10.3% [at 23.6 µM]
same,"activity change, negative = inhibition",[6],5.86% [at 23.6 µM]
same,"activity change, negative = inhibition",[7],13% [at 23.6 µM]
same,"activity change, negative = inhibition",[8],3.94% [at 15.8 µM]
same,"activity change, negative = inhibition",[9],11.3% [at 23.6 µM]
NC1=NC(=O)C(c2ccccc2)O1 (stereo not drawn),Potency,[1],inactive
same,Potency,[2],inactive
same,Potency,[3],inactive
same,Potency,[4],inactive
same,Potency,[5],inactive
same,Potency,[6],inactive
same,Potency,[7],inactive
same,Potency,[8],inactive
N#Cc1ccncc1,Potency,[1],inactive
same,Potency,[2],inactive
same,Potency,[3],inactive
same,Potency,[4],inactive
same,Potency,[5],inactive
same,Potency,[6],inactive
same,Potency,[7],inactive
same,Potency,[8],inactive
CCC/C(=N\OCC)C1=C(O)CC(CC(C)SCC)CC1=O (stereo not drawn),Potency,[1],inactive
same,Potency,[2],inactive
same,Potency,[3],inactive
same,Potency,[4],11.3 µM (active)
same,Potency,[5],8.99 µM (active)
same,Potency,[6],31.9 µM (active)
same,Potency,[7],35.8 µM (active)
same,Potency,[8],inactive
same,Potency,[9],inactive
C[N+](C)=CCl,Potency,[1],inactive
same,Potency,[2],inactive
same,Potency,[3],inactive
same,Potency,[4],inactive
same,Potency,[5],inactive
same,Potency,[6],inactive
same,Potency,[7],inactive
same,Potency,[8],inactive
same,Potency,[9],inactive
O=[N+]([O-])c1cc(Cl)c(Cl)c(Cl)c1,Potency,[1],inactive
same,Potency,[2],inactive
same,Potency,[3],inactive
same,Potency,[4],inactive
same,Potency,[5],inactive
same,Potency,[6],inactive
same,Potency,[7],11.1 µM (active)
same,Potency,[8],inactive
CSc1nc(N=[N+]=[N-])nc(NC(C)C)n1,Potency,[1],inactive
same,Potency,[2],inactive
same,Potency,[3],inactive
same,Potency,[4],inactive
same,Potency,[5],71 µM (active)
same,Potency,[6],79.6 µM (active)
same,Potency,[7],28.3 µM (active)
same,Potency,[8],inactive
Cc1nc(N)nc(N)n1,Potency,[1],inactive
same,Potency,[2],inactive
same,Potency,[3],inactive
same,Potency,[4],inactive
same,Potency,[5],inactive
same,Potency,[6],inactive
same,Potency,[7],inactive
same,Potency,[8],inactive
same,Potency,[9],inactive
CCCCc1ccc(O)cc1,Potency,[1],inactive
same,Potency,[2],inactive
same,Potency,[3],inactive
same,Potency,[4],inactive
Cc1ncsc1CCCl,Potency,[1],inactive
same,Potency,[2],inactive
same,Potency,[3],inactive
same,Potency,[4],inactive
same,Potency,[5],inactive
same,Potency,[6],inactive
same,Potency,[7],inactive
same,Potency,[8],inactive
O=C1OC(CCN2CCCCC2)OC1(c1ccccc1)c1ccccc1 (stereo not drawn),Potency,[1],inactive
same,Potency,[2],inactive
same,Potency,[3],inactive
same,Potency,[4],0.871 µM (active)
same,Potency,[5],38.9 µM (active)
same,Potency,[6],15.5 µM (active)
ClC(Cl)Br,Potency,[1],inactive
same,Potency,[2],inactive
same,Potency,[3],inactive
same,Potency,[4],inactive
same,Potency,[5],inactive
same,Potency,[6],inactive
same,Potency,[7],inactive
same,Potency,[9],inactive
N#CC(O)c1ccccc1 (stereo not drawn),Potency,[1],inactive
same,Potency,[2],inactive
same,Potency,[3],inactive
same,Potency,[4],35.5 µM (active)
same,Potency,[5],inactive
same,Potency,[6],inactive
same,Potency,[8],inactive
same,Potency,[9],inactive
C[N+](=O)[O-],Potency,[1],inactive
same,Potency,[2],inactive
same,Potency,[3],inactive
same,Potency,[4],inactive
same,Potency,[5],inactive
same,Potency,[6],inactive
same,Potency,[8],inactive
same,Potency,[9],inactive
CS(=O)(=O)c1cc(C(F)(F)F)ccc1C(=O)c1cnoc1C1CC1,Potency,[1],inactive
same,Potency,[2],inactive
same,Potency,[3],inactive
same,Potency,[4],inactive
same,Potency,[5],56.4 µM (active)
same,Potency,[6],1.59 µM (active)
same,Potency,[7],35.6 µM (active)
same,Potency,[8],inactive
same,Potency,[9],inactive
CN(C)CCc1ccc(O)cc1,Potency,[1],inactive
same,Potency,[2],inactive
same,Potency,[3],inactive
same,Potency,[4],inactive
same,Potency,[5],inactive
same,Potency,[6],inactive
same,Potency,[7],inactive
same,Potency,[8],inactive
same,Potency,[9],inactive
CN1CCC(N(Cc2ccccc2)c2ccccc2)CC1,Potency,[1],inactive
same,Potency,[2],inactive
same,Potency,[3],inactive
same,Potency,[4],0.309 µM (active)
same,Potency,[5],inactive
same,Potency,[6],inactive
same,Potency,[7],inactive
same,Potency,[9],inactive
c1ccc(N2CCNCC2)cc1,Potency,[1],inactive
same,Potency,[2],inactive
same,Potency,[3],inactive
same,Potency,[4],inactive
same,Potency,[5],inactive
same,Potency,[6],inactive
same,Potency,[8],inactive
same,Potency,[9],inactive
CC(Cl)(Cl)[N+](=O)[O-],Potency,[1],inactive
same,Potency,[2],inactive
same,Potency,[3],inactive
same,Potency,[4],inactive
same,Potency,[5],inactive
same,Potency,[6],inactive
same,Potency,[7],inactive
same,Potency,[8],inactive
same,Potency,[9],inactive
C=C(C)[C@@H]1CC=C(C=O)CC1,Potency,[1],inactive
same,Potency,[2],inactive
same,Potency,[3],inactive
same,Potency,[4],inactive
same,Potency,[5],63.3 µM (active)
same,Potency,[6],71 µM (active)
same,Potency,[7],inactive
same,Potency,[8],inactive
same,Potency,[9],35.6 µM (active)
Cc1cccc(C#N)c1,Potency,[1],inactive
same,Potency,[2],inactive
same,Potency,[3],inactive
same,Potency,[4],inactive
same,Potency,[5],inactive
same,Potency,[6],inactive
same,Potency,[8],inactive
CCc1cc2c(s1)-n1c(C)nnc1CN=C2c1ccccc1Cl,Potency,[1],inactive
same,Potency,[2],inactive
same,Potency,[3],inactive
same,Potency,[4],inactive
same,Potency,[5],inactive
same,Potency,[6],inactive
same,Potency,[7],inactive
same,Potency,[8],inactive
same,Potency,[9],inactive
CCN(CC)C(C)C(=O)c1ccccc1 (stereo not drawn),Potency,[1],inactive
same,Potency,[2],inactive
same,Potency,[3],inactive
same,Potency,[4],19.5 µM (active)
same,Potency,[5],inactive
same,Potency,[6],inactive
same,Potency,[7],inactive
same,Potency,[8],inactive
same,Potency,[9],inactive
CC(C)COP(=O)(OCC(C)C)OCC(C)C,Potency,[1],inactive
same,Potency,[2],inactive
same,Potency,[3],inactive
same,Potency,[4],inactive
same,Potency,[5],inactive
same,Potency,[6],inactive
same,Potency,[8],inactive
CC(C)(C)C(=O)C(Oc1ccc(Cl)cc1)n1cncn1 (stereo not drawn),Potency,[1],inactive
same,Potency,[2],inactive
same,Potency,[3],inactive
same,Potency,[4],inactive
same,Potency,[5],3.17 µM (active)
same,Potency,[6],12.6 µM (active)
same,Potency,[7],35.5 µM (active)
same,Potency,[8],inactive
same,Potency,[9],0.399 µM (active)
